Measured values: PubChem BioAssay (EPA / NIEHS)
Where “and” joins values, the source holds several entries; their conditions need not be identical. Identical values can stand only once. Calls of active or inactive are those of the source. How the source made its calls: active means hit-call score of the fitted dose curve at least 0.9, where 1 is the maximum; inactive means score below 0.9.

Test: CCTE_Shafer_MEA_dev_burst_rate: CCTE's Neural Network Formation Assay for Burst Rate, Shafer Lab (AID 2284042)
Description: CCTE_Shafer_MEA_dev assay is conducted using Axion Biosystems 48 well microelectrode array (MEA) plates and Maestro recording system. Each well of the MEA plate contains a grid of 16 microelectrodes embedded in the culture surface. Electrically active cells, such as neurons, can be cultured over the electrodes, and electrical activity in these cells can be recorded extracellularly. The spontaneous firing of neurons is captured from each electrode on a microsecond timescale providing both temporally and spatially precise data. […] The CCTE_Shafer_MEA_dev assay uses primary cultures of rat cortical neurons. Recordings are made on days post-plating 5, 7, 9 and 12. As these cultures mature over time, neural networks develop functional activity and form cohesive networks in which electrical activity can be highly coordinated. CCTE_Shafer_MEA_dev_burst_rate is 1 of 19 assay components of the CCTE_Shafer_MEA_dev assay. It measures the frequency of single-electrode bursts (temporally-clustered groups of action potential firing) as the total number of bursts divided by the length of the recording in a microelectrode array (MEA) using Axion Biosystems Maestro 768 channel amplifier with the AxIS adaptive spike detector. The mean bursting rate is averaged across the active electrodes to report a well-mean value. To collapse across multiple recordings made on days post-plating 5, 7, 9 and 12, the trapezoidal area-under-the-curve of the component is calculated.Data from the assay component CCTE_Shafer_MEA_dev_burst_rate was analyzed into 1 assay endpoint. This assay endpoint, CCTE_Shafer_MEA_dev_burst_rate, was analyzed in the negative analysis fitting direction relative to DMSO as the negative control and baseline of activity. Using a type of functional reporter, gain or loss-of-signal activity can be used to understand electrical activity.
On the day prior to culture, each well was coated thoroughly with 150 uL of 0.05% polyethyleneimine (PEI, Sigma Cat P3143) in 50 mM HEPES (Sigma Cat H7523) at a pH of 8. The plate was incubated at 37C for one hour. PEI was rinsed out with 500 uL of sterile water three times. Plates were stored at 4C until the day of culture. This culture was plated at a seeding density of 1.5 x 10^5 cells/well on a 48-well MEA plate, prepared as described above. Cells were administered via a 25 uL media/laminin ([…]; Sigma Cat L2020-1MG) drop directly onto the microelectrode array, as adding the cells with the laminin results in better attachment than pre-coating with laminin. After 2 hours, an additional 475 uL of cortical media was added and the cells returned to the incubator. Exposure starts at day 0 of plating and is continued over twelve days of network development until the experiment is terminated. Cells are fed with fresh medium on DIV 5 and 9, following the recordings on those days. The entire volume of media in the well is exchanged and any vehicle or compound treatment is renewed. Complete details are found in OP-NHEERL/ISTD/SBB/TJS/2015-03-r0 (available on request, email shafer.tim@epa.gov). Measurement of the electrical activity is non-invasive, and recordings can be made from the same plate over multiple different days of the culture. In cortical neurons, this allows for the measurement of extracellular action potentials over the period during which networks form in the MEA plate.

| SMILES | outcome | AC50 |
| --- | --- | --- |
| NCC(F)(F)C(F)(F)C(F)(F)C(F)(F)F | inactive |  |
| c1ccc2cc3ccccc3cc2c1 | inactive |  |
| NC(=O)N1c2ccccc2C=Cc2ccccc21 | inactive |  |
| CCOc1ccc2[nH]cc(C(=O)NCc3ccccc3)c(=O)c2n1 | inactive |  |
| OC(Cn1cncn1)(Cn1cncn1)c1ccc(F)cc1F | inactive |  |
| NNC(=O)c1ccncc1 | inactive |  |
| CCN(CC)C(=S)SSC(=S)N(CC)CC |  | 124 nM (active) and 50 nM (active) |
| Nc1ccn([C@@H]2O[C@H](CO)[C@@H](O)[C@@H]2O)c(=O)n1 |  | 120 nM (active) and 1.09 µM (active) |
| C[C@]12C=CC(=O)C=C1CC[C@H]1[C@@H]3C[C@@H](O)[C@](O)(C(=O)CO)[C@@]3(C)C[C@H](O)[C@@]12F | inactive |  |
| Cn1cc[nH]c1=S | inactive |  |
| OC(O)(C(F)C(O)(O)C(F)(F)F)C(F)(F)F | inactive |  |
| CC[C@H](C)C(=O)O[C@H]1C[C@H](O)C=C2C=C[C@H](C)[C@H](CC[C@@H](O)C[C@@H](O)CC(=O)O)[C@H]21 | inactive |  |
| c1ccc2c(c1)-c1cccc3c1c-2cc1ccccc13 | inactive |  |
| O=C(Cl)C(F)(F)C(F)(F)C(F)(F)C(=O)Cl | inactive |  |
| CCCC(CCC)C(=O)O | inactive |  |
| FC(F)(F)COC(OCC(F)(F)F)OCC(F)(F)F | inactive |  |
| COc1cc2c(c(OC)c1OC)-c1ccc(OC)c(=O)cc1[C@@H](NC(C)=O)CC2 |  | 27.6 nM (active) |
| OCCC(F)(F)C(F)(F)C(F)(F)C(F)(F)F | inactive |  |
| FC(F)(F)C(F)(F)C(F)(F)C(F)(F)C(F)(F)C(F)(F)I | inactive |  |
